Reference: ChEMBL document CHEMBL3988442, “University of Dundee, Small-Polar-MMV Screening Library” (2021)
Screen size: about 48,000 compounds; about 13,000 (27%) showed an effect of 50% or more. The list shows a part of the results.

Test system: Wolbachia pipientis
Test: Anti-Wolbachia Cell-Based Screen
Format: functional
Set-up: scale not given: in the data most compounds retested in dose-response had high values
Conditions: 5 µM

SMILES	Percent Effect [%]
Cn1cc(CN(Cc2ccccn2)Cc2ccccc2Cl)cn1	107.7
O=C1CCC2(CCCN(c3ncc(Cl)cc3F)C2)CN1CC1CC1 (stereo not drawn)	-9.557
CC(C)c1nc(C(=O)N2CCCC(N)CC2)cs1 (stereo not drawn)	-4.509
CCOc1nc2cnccc2n(CC(=O)Nc2ccccc2OC)c1=O	90.9
CSc1ccc(NCc2csc(C)n2)cc1F	74.08
CC(C)CN1CCC(c2nnc(CN3CCCC3)n2C2CC2)CC1	11.32
Cc1cc(C)c(CNC(=O)N2CCC(N3CCCC3)CC2)c(=O)[nH]1	3.168
CCNC(=O)NC[C@@H]1C=C(C)[C@H](CC(=O)NCCN(C)C)C[C@H]1C(C)C	-8.573
CC(C)N(C)Cc1cnc2n1CCN(Cc1ccco1)C2.O=C(O)C(F)(F)F.O=C(O)C(F)(F)F	165.9
Cc1ccc(C(=O)N2CCN(CCc3cccs3)CC2)c(=O)[nH]1	4.078
NC(=O)CSc1nnc2[nH]c(=O)c3c(n12)CCCC3	2.529
CS(=O)(=O)N[C@@H]1CN(Cc2ccc3ncccc3c2)C[C@H]1O	100.1
CCC(=O)N1CCC2(COCc3c(C)nc(NCc4ccco4)nc32)C1 (stereo not drawn)	0.949
CN(Cc1cccc(-n2cccn2)c1)c1cc(N2CCCC2)nc(N)n1	13.85
COCCNC(=O)C(C)N1CCN(C)CC1.O=C(O)C(=O)O (stereo not drawn)	114.3
Cc1cnc(C)c(N2CCN(CC3CCCO3)CC2)n1 (stereo not drawn)	94.75
CC(C)c1noc(C(C)N2CCN(Cc3ccco3)CC2)n1 (stereo not drawn)	-4.875
CC(C)S(=O)(=O)NCC1CCCN(C(=O)c2ccc3c(c2)CCC3)C1 (stereo not drawn)	-10.39
NC(=O)CN1CCC(NC(=O)N2CCCC2c2ccncc2)CC1 (stereo not drawn)	-10.76
Cc1ncsc1CCN(C)C1CCN(c2ncnc3[nH]cnc23)CC1	13.21
Cc1ccc(OCC2CCCN(c3cc(C(N)=O)ccn3)C2)cc1 (stereo not drawn)	0.1163
CN(C)CCSc1ccc(NC(=O)c2nccn3ccnc23)cc1	11.77
COc1cc(CNCc2ccnc(N3CCOCC3)c2)cc(OC)c1	97.96
O=C(NCCSCc1ccc(Br)s1)C1CCCN(C(=O)c2cccs2)C1 (stereo not drawn)	-11.8
CC(C)c1cc(NCC(O)c2ccccn2)n2nccc2n1 (stereo not drawn)	16.27

SMILES	Percent Effect [%]
CS(=O)(=O)NC[C@]12COC[C@H]1CN(C(=O)c1ccccc1)C2	7.31
Cc1csc(C(C)(C)NCC(=O)N2CCCC(C(F)(F)F)C2)n1 (stereo not drawn)	-11.49
F[C@@H]1CN(CC2CC2)C[C@@H]1OCc1nc2ccc(C(F)(F)F)cc2[nH]1	-10.92
Cc1cc(N(Cc2cccnc2)C2CC2)n2nc(C(F)(F)F)nc2n1	19.73
CC(C)(C)c1ccn(C2(C(=O)O)CCN(c3nccc(N)n3)CC2)n1	-5.25
CO[C@H]1CO[C@@]2(CCCN(C(=O)N(C)C)C2)C1	112.3
O=C(N1CCCCC1)N1CCN(c2ccc(Cl)nn2)C(=O)C1	123
CC(C)N(C)Cc1cnc2n1CCN(Cc1ccsc1)C2.O=C(O)C(F)(F)F.O=C(O)C(F)(F)F	107.2
CCOCC(=O)N1Cc2nccn2CC(CN2CCCC2)C1.O=C(O)C(F)(F)F (stereo not drawn)	-4.064
Cc1ccc2c(c1)C(NC(=O)C1CCN(S(C)(=O)=O)CC1)CC(C)(C)O2 (stereo not drawn)	2.376
Cc1nn2cc(CCNC(=O)c3cc(C(C)C)no3)nc2s1	-4.133
Cc1ccccc1C(C)CC(=O)N1CC[C@H](O)C1 (stereo partly drawn)	-9.659
CC(C)Nc1n[nH]c2nc(C3CCN(C(=O)c4ccccn4)C3)ccc12 (stereo not drawn)	75.7
CN(Cc1cnn(C)c1)C(=O)NC1CCN(Cc2ccccn2)CC1	-4.519
CC(=O)c1ccc(N2CCC3(CC2)CC(=O)N(C)C3)nc1	9.989
COc1cc2[nH]c(=O)c(CN3CCC[C@H]3CO)cc2c(OC)c1OC	3.209
CC(C)CNC(=O)c1cn(C(C)C)cc2c(=O)[nH]nc1-2	135.5
CO[C@H]1CN(Cc2ccc(F)c(F)c2)C[C@@]12CCCO2	125.7
CCSc1cc(C(=O)NC(C)c2cccc(N3CCOC3=O)c2)ccn1 (stereo not drawn)	-4.217
Cc1ccc(F)c(OC2(C(=O)O)CCN(C(=O)N3CCCC3)CC2)c1	-14.67
Cc1ccc(F)c(C(=O)N2C[C@@H](C(=O)O)[C@H](c3ccccc3)C2)c1Cl	13.68
CO[C@@H]1CCN(C2CCOCC2)C[C@@H]1Cc1ccccc1.O=C(O)C(F)(F)F	-11.13
CNC(=O)CS(=O)(=O)Cc1coc(-c2ccc(F)cc2)n1	-9.885
CC(C)N(C)C(=O)C1=NOC2(CCN(C(=O)c3ccncc3)C2)C1 (stereo not drawn)	5.935
Cc1cc(CNC(=O)C2CCN(CC(N)=O)CC2)cc(C)n1	2.597

SMILES	Percent Effect [%]
Cn1ccc2c(C(=O)N3CCN(C(=O)C4CCCC4)CC3)cccc21	117.3
Cc1cnc(C(=O)N(C)Cc2nc(-c3ccccn3)no2)cn1	-1.871
CCC1CN(c2cnn(C)c(=O)c2Cl)CCO1 (stereo not drawn)	22.68
C[C@@H]1CN(Cc2cc(C(F)(F)F)ccc2F)CC[C@@]1(O)C1CC1	18.84
Fc1ccc(CN2C[C@@H]3OCCN(CCN4CCCC4)[C@@H]3C2)cc1.O=C(O)C(F)(F)F.O=C(O)C(F)(F)F.O=C(O)C(F)(F)F	-5.638
CCc1nnc2n1CCN(C(=O)C(C)COCc1ccccc1)C2 (stereo not drawn)	5.124
Cc1cccc2c1nc1n2[C@@H](CNC(=O)C2CCOCC2)COC1	-17.69
COCC1CN(C(=O)Cc2ccccn2)Cc2ncn(C)c21 (stereo not drawn)	-6.541
CCc1nnc2n1CCN(C(=O)c1cnc(C3CC3)s1)C2	-2.147
Fc1ccc(-c2c[nH]c([C@@H]3COCCN3)n2)cc1	-3.188
O=C(Nc1ccccc1F)NC1(CO)CCOCC1	2.484
O=C(O)C(F)(F)F.O=C(c1ccoc1)N1CCCC2(CCC(=O)N2Cc2ccncc2)C1 (stereo not drawn)	-1.829
CC(C)(O)CN1CCN(C(=O)COC2CCCC2)CC1	-11.71
CN1N=C(C(=O)N2CCN(c3ncccn3)CC2)CCC1=O	16.67
O[C@@H]1C[C@@H](c2nc(-c3ccccc3)no2)N(C2CCOCC2)C1	-15.45
CCC(=O)N(CC(N)=O)Cc1cccc(Oc2ccccc2)c1	9.242
Cc1cnc(N2CCCC3(CCN(Cc4csc(C)n4)C3=O)C2)nc1.O=C(O)C(F)(F)F.O=C(O)C(F)(F)F (stereo not drawn)	-16.03
CC(=O)NCCC(=O)NCc1ccc(Br)cc1Cl	-2.805
Cc1nc(C(=O)NCc2ccccn2)cc(C2CCCN2)n1 (stereo not drawn)	186.5
COc1ccccc1Oc1ncccc1CNC(=O)[C@@H](N)[C@@H](C)O	-22.34
Cc1nnc(C(C)N2CCCN(Cc3ccc(C#N)cc3)CC2)o1 (stereo not drawn)	105.5
CC(=O)N1CCC2(CC1)CNc1ccc(F)cc12	-3.15
CC(=O)N1CC2(CCN(C(=O)CO)CC2)c2cc(C)ccc21	-15.84
CN(Cc1ccccc1)C(=O)CN1CCCC1c1cnn(C)c1 (stereo not drawn)	-36.94
CN1CC(=O)N(c2ccccc2)CC12CCN(CC1CC1)C2.O=C(O)C(F)(F)F.O=C(O)C(F)(F)F (stereo not drawn)	-12.9

SMILES	Percent Effect [%]
O=C1[C@@H]2C[C@H](O)CCN2C(=O)CN1CCSc1ccccn1	99.26
CNS(=O)(=O)CCNCC1(O)CCCN(CCC2CCCCC2)C1=O (stereo not drawn)	1.698
CC(C)NC(=O)N1CCC2(CC(=O)N(c3ccsc3)C2)C1 (stereo not drawn)	94
COc1ccc2c(C)nc(N3C[C@@H](C)O[C@@H](C)C3)nc2c1	-4.468
CCCc1nnc(NCc2ccc(OC)c(C#N)c2)o1	-5.74
N#CCCCS(=O)(=O)NC1(c2cccc(Br)c2)CC1	115.6
Cc1nc(CNc2nc3c(s2)c(C)nn3C)cs1	-20.12
Cc1cc(CN(CCO)c2ccc(Br)cc2)on1	-2.085
CCN1c2ccc(-c3cncn3CCCn3ccnc3C)cc2CC1C.Cl (stereo not drawn)	77.37
CS(=O)(=O)c1ccc(CNCC2CCN(CCO)CC2)cc1	-3.753
c1cc(CNCC2CNc3ccnn3C2)cc(OC2CCCC2)n1 (stereo not drawn)	105.3
Cc1cccnc1CNC(=O)NC(C)Cc1c(C)nn(C)c1C (stereo not drawn)	-5.579
OC1CCN(Cc2ccc(CNc3ncc(Cl)cc3F)cc2)CC1	12.54
CCNC(=O)[C@@H]1C[C@H](N)CN1Cc1ccc(-c2ccccc2C#N)o1	18.83
CN1CCC2(CC1)Cc1ccccc1CN(C(=O)CN)C2	99.69
Cc1ccc(S(=O)(=O)N2Cc3c(CN(C)C)nn(C)c3C2)cc1	-16.71
Cn1cc(-c2csc(N3CCOCC3)n2)cn1	-6.106
COc1ccc(-c2cc(N)on2)cc1OC	106.7
CCOCC(=O)N1CCC2(CC1)COC(COCc1ccccn1)C2.O=C(O)C(F)(F)F (stereo not drawn)	-4.838
CC(c1nc(C2CC2)no1)N1CCN(Cc2cccnc2)CC1 (stereo not drawn)	9.745
CN1C(=O)[C@H]2CC[C@@H]1CN(C(=O)Nc1cccc3ccccc13)C2	3.863
CC(C)c1nnc(NC(=O)N(C)Cc2ccc(C(N)=O)cc2)s1	102.8
CCn1ncc(NC(=O)c2cc(C3CC3)nc3c2c(C)nn3C)c1C	0.1323
